Sampled rows, rich in hits. Any-hit rate of the full collection: about 6%.
D1 PAM: enhances dopamine response at the human D1 receptor. HEK293 TREx D1 cells, calcium flux, dopamine EC20 potentiation. potentiation, % at 10 µM. 0.036% of 360,000 active; in the data active = potentiation above about 30%; also: 0% is about no effect
DRD3 antagonist: D3 dopamine receptor (human) antagonism | P35462 | D3R cells, DiscoveRx beta-arrestin luminescence, antagonist mode; hits give low values | max response, negative = inhibition, % | 2.5% of 360,000 active | AID 652054; in the data active = max response below about -50%; inconclusive = no clear call, values can overlap the other calls; also: % is scaled to controls: 0 for no effect and ±100 for the full control effect
Target sequence (P35462 whole entry, looked up): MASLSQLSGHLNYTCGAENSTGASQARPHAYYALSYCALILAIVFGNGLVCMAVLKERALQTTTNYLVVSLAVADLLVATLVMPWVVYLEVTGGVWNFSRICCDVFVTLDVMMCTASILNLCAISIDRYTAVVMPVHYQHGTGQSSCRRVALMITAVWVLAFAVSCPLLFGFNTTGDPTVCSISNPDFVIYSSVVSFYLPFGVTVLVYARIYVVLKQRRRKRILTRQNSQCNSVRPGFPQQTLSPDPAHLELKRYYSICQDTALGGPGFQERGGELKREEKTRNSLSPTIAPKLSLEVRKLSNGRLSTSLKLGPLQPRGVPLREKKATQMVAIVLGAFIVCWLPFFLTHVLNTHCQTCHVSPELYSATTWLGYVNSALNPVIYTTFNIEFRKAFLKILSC
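Cells expressing the human receptor were seeded at 1500 cells/well, incubated overnight at 37 degrees C in 5% CO2, then exposed to library compounds with dopamine controls for 90 minutes at 37 degrees C before luminescent detection.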
D3 ag: activates the human D3 dopamine receptor; P35462; 0.58% of 410,000 active; max activation, %; D3R DiscoveRx beta-arrestin cells, luminescence, 90 min; in the data active = max activation above about 30%; also: 0% is about no effect
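Agonist mode: compounds and dopamine controls were applied to plated cells for 90 min at 37 degrees C after an overnight attachment at 1500 cells/well. Luminescent read-out followed 30 - 60 minutes at room temperature with DiscoveRx detection reagent.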
D1 agonist: activates the human D1 dopamine receptor; 1% of 360,000 active; P21728; activation, % at 2 µM; AID 504660; HEK293 T-REx D1 cells, calcium flux, agonist mode; in the data active = activation above about 30%; also: 0% is about no effect
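Agonism was scored from calcium flux recorded over 180 s (1 read/s) after pintool compound addition, following a 10-cycle baseline. Cells were inducible force-coupled HEK293 TREx D1, plated overnight at 30 C and loaded with no-wash calcium dye.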
D1 antagonist: human D1 dopamine receptor antagonism | 3.2% of 360,000 active | AID 504652 | activity change, negative = inhibition, % at 10 µM | HEK293 TREx D1 cells, calcium flux, dopamine EC80; hits give low values | P21728; in the data active = activity change below about -30%; also: % is scaled to controls: 0 for no effect and ±100 for the full control effect
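Calcium flux readout: force-coupled, inducible Hek293 Trex D1 line, cells induced overnight at 30 C with tetracycline, dye-loaded 30–90 min at RT. Antagonism scored against EC80 dopamine challenge given 180 s after compound.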
Numbers without * were called inactive; ? = inconclusive; . = no result given.

SMILES | D1 PAM | DRD3 antagonist | D3 ag | D1 agonist | D1 antagonist
Cc1cc(C)c2nc(N(CCCN(C)C)C(=O)c3ccc4c(c3)OCCO4)sc2c1 | -8 | -17 | -12 | 26 | -4
O=C(Nc1ccc(Oc2ccccc2)cc1)c1csc([C@@H]2O[C@H](CO)[C@H](O)[C@H](O)[C@H]2O)n1 | . | -92* | -20 | . | .
Cn1ccc2cc(S(=O)(=O)N3CCN(S(=O)(=O)c4c(F)cccc4F)CC3)ccc21 | 2 | . | . | 2 | 7
COc1ccc(Nc2nnc(-c3ccc(C)c(S(=O)(=O)N4CCOCC4)c3)c3ccccc23)cc1 | 0 | . | -10 | 0 | -13
Cc1cc(C)c(NC(=O)COC(=O)Cn2nc(-c3ccccc3)oc2=O)c(C)c1 | . | -55* | -6 | . | .
Cc1ccc(C)c(NC(=O)CSc2ccc(-c3cccs3)nn2)c1 | -7 | 2 | 8 | 1 | -81*
Cc1ccc(NC(=O)CSCC(=O)Nc2ccc(N3CCOCC3)c(Cl)c2)cc1 | -4 | -6 | -17 | 5 | -34*
CNC(=O)/C(C#N)=C/c1c(N2CCN(c3cccc(Cl)c3)CC2)nc2c(C)cccn2c1=O | 9 | -57* | -39 | 2 | -18
Cc1ccc(CNC(=O)c2ccc3c(c2)c(C)c(C)n3Cc2ccccc2)o1 | -7 | . | -17 | 5 | -28
CCn1cc(C(=O)NCc2ccc3c(c2)OCO3)c(=O)c2cc(F)c(N3CCN(C)CC3)cc21 | -10 | -70* | -26 | 25 | 26
Cc1ccccc1NC(=O)C1CCN(S(=O)(=O)c2c(C)noc2/C=C/c2ccco2)CC1 | 5 | . | -15 | 0 | -33*
Cc1ccc(C)c(OCCC(=O)OCC(=O)NC2CC2)c1 | 1 | -14 | -1 | 3 | -20
O=S1(=O)CCO[C@H]2Cc3ccccc3[C@H]2N1Cc1cccc(Cl)c1 | -2 | -8 | 6 | -1 | -17
COc1ccccc1C(=O)NC(CCSC)C(=O)NCCCSc1ccccc1 (configuration not stated) | 0 | -14 | 1 | 92* | -1
CC(C)(CCC(=S)N1CCOCC1)c1ccccc1 | . | 9 | 0 | . | .
COc1ccc(C(NC(=O)C2CCN(CCOc3ccccc3)CC2)c2ccccn2)cc1 (configuration not stated) | . | ? | 4 | . | .
N=c1c2c(-c3ccccc3)c(-c3ccccc3)n(Cc3ccco3)c2ncn1CCCn1ccnc1 | -2 | -30 | -7 | 14 | 16
O=c1c2cc3c(cc2[nH]c(=S)n1CCN1CCOCC1)OCO3 | -3 | 6 | 1 | 1 | -50*
O=C(COc1ccc(Cl)cc1)Nc1ccccc1C(=O)OCc1cc(=O)n2ccsc2n1 | 0 | . | -2 | -1 | -15
S=C(Nc1cccnc1)NC1CC2CCC1C2 (configuration not stated) | -3 | 3 | 14 | 18 | -34*
COc1ccccc1-c1ccc(=O)n(CC(=O)NC2CCc3ccccc32)n1 (configuration not stated) | 5 | -28 | -9 | 88* | 23
CCCCNCCCOc1cc(Cl)ccc1Cl | -6 | ? | -17 | 15 | -25
Cc1nc2ccc([N+](=O)[O-])cc2c(=O)n1Cc1ccc([N+](=O)[O-])cc1 | -6 | -1 | 0 | 5 | -62*
OCCC1CN(Cc2ccc(F)cc2)CCN1CCCc1ccccc1 (configuration not stated) | -3 | -58* | -18 | 4 | 4
CC(C)OC(=O)C(NC(=O)c1ccccc1)=C1CCCCC1 | -2 | -7 | 0 | 4 | -38*
SMILES | D1 PAM | DRD3 antagonist | D3 ag | D1 agonist | D1 antagonist
Cc1ccc(Cl)cc1N1C(=O)N(Cc2ccc(C#N)cc2)c2ccccc2S1(=O)=O | 0 | . | -1 | 5 | 4
CCOc1ccc(S(=O)(=O)Nc2ccc3c(c2)c(C(C)=O)c(C)n3S(=O)(=O)c2ccc(OCC)cc2)cc1 | 1 | . | 6 | 0 | 16
Cc1ccccc1CCNC(=O)c1ccc2c(c1)nc1n2CCCCC1 | 0 | . | -7 | -1 | 10
COc1cc2c(cc1OC)C1=C(C#N)CC/C(=N\S(=O)(=O)c3cccc(Cl)c3)N1CC2 | -10 | 20 | 20 | 3 | -74*
CCN(CC)c1ccc2cc(-c3nc(-c4ccccc4F)no3)c(=O)oc2c1 | 2 | . | 4 | 204* | -13
O=C(Cn1c(=O)sc2ccccc21)N1CCOCC1 | 0 | 2 | 3 | 1 | -8
O=C(CNC(=O)c1ccccc1)OC(C(=O)Nc1ccc2c(c1)OCO2)c1ccccc1 (configuration not stated) | 4 | . | . | 1 | -1
Cc1nn2c(NCCCN(C)C)c3c(nc2c1-c1ccccc1)CCCC3 | -4 | -15 | -6 | 20 | -38*
O=C(NCC1COc2ccccc2O1)c1ccc(Cl)c(S(=O)(=O)N2CCOCC2)c1 (configuration not stated) | 9 | -12 | -10 | 3 | 1
CCC1=NN(C(=O)C(=O)Nc2ccc(OC)cc2)C(O)(C(F)(F)F)C1 (configuration not stated) | -5 | -159* | -36 | 7 | -7
O=Nc1c(O)n(Cc2ccc(Cl)cc2Cl)c2ccccc12 | 11 | -92* | 1 | 0 | 10
CN1CCc2c(sc(NC(=O)c3ccco3)c2C(N)=O)C1 | -3 | ? | -14 | 2 | -8
N#Cc1ccc(OC(=O)c2cc(-c3ccc4c(c3)OCCO4)on2)cc1 | 0 | . | -15 | 33* | -8
COc1cccc(S(=O)(=O)N2CCN(S(=O)(=O)c3ccc4c(c3)OCCO4)CC2)c1 | -3 | . | . | 2 | 15
Cc1ccccc1CNC(=O)CCCn1c(=O)c2cccn2c2ccccc21 | -4 | . | 4 | 4 | 2
CCN(CC)CCOc1ccc(/C(=C(\Cl)c2ccccc2)c2ccccc2)cc1 | . | -65* | . | . | .
CC(C)(C)Cc1c(-c2ccc(Cl)cc2)nc2c(Cl)cc(C(F)(F)F)cn12 | . | 0 | 37* | . | .
COc1ccc(NC(=S)Nc2ccc3snnc3c2)cc1 | -5 | -15 | 2 | 4 | -13
Cc1sc2ncn(CC(=O)NCC3COc4ccccc4O3)c(=O)c2c1S(=O)(=O)N1CCCCC1 (configuration not stated) | 2 | -11 | -3 | 2 | -37*
Cc1ccccc1NC(=O)Cn1c([N+](=O)[O-])cnc1C | -4 | -19 | -14 | 0 | -47*
Cc1c(Cl)cccc1NC(=O)CN1C(=O)CCn2nc(-c3cccn3C)cc21 | 0 | . | 1 | 3 | -4
O=C(CN1C(=O)NC2(CCCCC2)C1=O)Oc1ccc2c(C(F)(F)F)cc(=O)oc2c1 | 0 | 53 | 6 | 51* | 3
COc1cc([N+](=O)[O-])cc(/C=N/N(CCC#N)C(C)=O)c1O | 16 | -59* | -12 | 1 | 5
C#CCOCCOCCOCCNc1nc(N2CCN(C(=O)CCCCCCCCCCNC(=O)[C@H](CCCCN)n3cc(C[C@@H](C)CC)nn3)CC2)nc(N2CCN(C(=O)CCCCCCCCCCNC(=O)[C@H](CCCCN)n3cc(C[C@@H](C)CC)nn3)CC2)n1 | . | -51* | -18 | . | .

Screening results deposited in PubChem BioAssay by National Center for Advancing Translational Sciences (NCATS).
